Here are results for 27 molecules from ChEMBL document CHEMBL1157539, “Thousands of chemical starting points for antimalarial lead identification” (Nature, 2010).

Molecules are shown by their SMILES.

The assay relates to Plasmodium falciparum. The assay can be described thus: GSK_TCMDC: Inhibition of Plasmodium falciparum 3D7 in whole red blood cells, using parasite LDH activity as an index of growth. Test compounds present at 2uM. The class given is functional.
Regarding `Cc1ccccc1C1CCN(C2CCC(NC(=O)/C=C/c3cccc(F)c3F)CC2)CC1` (configuration not stated), the Inhibition (commonly the drop in the measured response relative to a control, in per cent) came to 89%. Molecule `O=C(Nc1ccc(-c2cccc(-c3nc4cc(C(F)(F)F)ccc4[nH]3)c2)cc1)c1ccoc1` showed an Inhibition of 96%. `O=S(=O)(Nc1cccc(CCN2CCC(N3CCCCC3)CC2)c1)c1ccc2c(c1)OCCO2` returned an Inhibition of 91%.

Molecule `Br.CCn1c2c(c(=N)c3ccccc31)CCC2` displayed an Inhibition of 83%.

Take `CCc1c(CCNCCCCCCNCCc2ccc(OC)cc2)ccc(OC)c1OC.Cl`: the Inhibition is on record as 98%.

Molecule `Cc1cc(NC(=O)NCCN2CCC(NS(=O)(=O)c3cccc(Br)c3)C2)c2ccccc2n1.O=C(O)C(F)(F)F` (configuration not stated) yielded an Inhibition of 99%.

In turn, `O=C1NC(=O)C(c2cccc(NC(=O)c3ccncc3)c2)=C1c1ccccc1` displayed an Inhibition of 100%. `Cc1cc(NC(=O)Nc2ccc(C#N)cc2)c2ccccc2n1`: the Inhibition came out at 100%.

`COc1ccc2nccc([C@@H](O)CN3CCC(NCc4cnc5snnc5c4)C(F)C3)c2c1.Cl` (some centres not stated) registered an Inhibition of 83%. Molecule `Cl.O=C1Nc2ccc3ncccc3c2/C1=C/Nc1ccc(N2CCN(CCO)CC2)cc1` registered an Inhibition of 86%. For `COc1ccc(CNc2ncc(-c3ccsc3)c(-c3nccs3)n2)cc1OC`, the Inhibition stood at 86%.

`CC(C)(C)c1cc(NC(=O)c2ccc(Cl)c([N+](=O)[O-])c2)cc(C(C)(C)C)c1` showed an Inhibition of 93%. Consider `COc1ccc2c(N/N=C/c3cccc([N+](=O)[O-])c3)ccnc2c1`, for which the Inhibition is recorded as 100%. `COc1cc(N)c(Cl)cc1C(=O)NCC1CCN(c2nc(C)cc(C)n2)CC1` yielded an Inhibition of 96%.

As to `CC(=O)NCCNc1cc(N2CCc3ncnc(Nc4ccc(OCc5c(F)cccc5F)c(Cl)c4)c3C2)ncn1`, the Inhibition is 100%. `O=[N+]([O-])c1cccc(/C=N/Nc2ccnc3cc(F)ccc23)c1` showed an Inhibition of 100%.

The molecule `CC[C@H](N/C(=N\c1cccc(Cl)c1Cl)Nc1ccc(C#N)cc1O)c1ccccc1` displayed an Inhibition of 91%.

Consider `CCN1CCCC1CNC(=O)c1cc2c(-c3ccc(Cl)cc3)nn(C)c2s1` (configuration not stated), for which the Inhibition was found to be 96%. The same measure for `Cc1c(F)cc(C(=O)NC2CC2)cc1-c1ccc2c(c1)c(C)nn2S(=O)(=O)c1cccs1`: 91%; for `CC(C)(C)c1ccc(NC(=O)c2cccc(CN3CCCN(Cc4cccc(O)c4)CC3)c2)cc1.O=C(O)C(F)(F)F`: 100%; for `COc1ccc(NC(=O)Nc2cccc(-c3ccc(-c4nc5cccc(C)c5[nH]4)s3)c2)cc1`: 100%. Molecule `c1nc(CCNc2nc(Nc3ccc4c(c3)OCO4)nc(NC3CCCC3)n2)c[nH]1` yielded an Inhibition of 80%. Consider `Fc1cc(Cl)ccc1Nc1ccnc2cc(I)ccc12`, for which the Inhibition is 90%. `O=C(CC1CCCC1)N(Cc1ccc(-c2ccc(CNC3Cc4ccccc4C3)cc2)cc1)CC1CCCCN1.O=C(O)C(F)(F)F` (configuration not stated) came in with an Inhibition of 88%. For the molecule `CNC(=O)c1cnc(Nc2ccc3[nH]c(=O)[nH]c3c2)nc1Nc1cccc(OC(C)C)c1.O=C(O)C(F)(F)F`, the Inhibition is on record as 89%.

In the case of `CC(C)c1ccc(NC(=O)c2ccc(C(=O)NC3CCN(Cc4ccccc4)CC3)cc2)cc1.O=C(O)C(F)(F)F`, the Inhibition is given as 88%.

For the molecule `CCOC(=O)c1ccc(NC(=O)Nc2cccc(-c3ccc(-c4nc5ccccc5[nH]4)cc3)c2)cc1`, the Inhibition is 100%.
